# The supplement of paper PMC11417369
# ± gives the standard deviation of the averaged measurements. Whole data set: some 25,000 sequences, median “ln(normalized median fluorescence intensity)” near 8.9, cut for the highest 2% near 10. The sample holds the highest values, similar sequences and a random draw of the others, so the mix is not that of the screen.
# Test system: PfAP2-LT AP2 domain (GST-tagged)
# Assay: gcPBM binding intensity (ln(normalized median fluorescence intensity)); higher = stronger DNA binding
# Method in brief: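 Plasmodium falciparum DNA-binding domains carrying a GST tag were expressed in E. coli and applied for 1 h, at about 25 μg on average, to an Agilent 4 × 180k array. The array held primer-extended double-stranded 36-bp intergenic genomic probes together with negative controls, and binding took place in 1× PBS with 1% milk, 0.2 mg/ml BSA, 0.5% salmon testes DNA and 0.03% Triton X-100. An Alexa488 anti-GST antibody detected bound protein, and the array was scanned at 488 nm. Binding intensity is taken as the highest Masliner-normalised natural-log median intensity across replicate spots of either probe orientation.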
row,Sequence,gcPBM binding intensity (ln)
1,CAAAAAAAATAAAACACACACACAAAAAAATAAAAA [CACACA_site466],9.84 ± 0.31
2,CACAAACAAAGACACACACACACACGCACAAAAATG [CACACA_site7193],10.3 ± 0.21
3,AAAAGAAAAAGAAAAACACACATAAATATAAATATA [CACACA_site1879],8.93 ± 0.64
4,TATAAATATACAAACACACATACAAACATATATATA [CACACA_site1120],9.24 ± 0.37
5,TATTTATTAATATGTACACACATCAACCATATTAAC [CACACA_site7001],9.04 ± 0.29
6,TTTTTTCAATAAATAATCGTATATTGAATAATAATA [CACACA_negctrl_site822],8.07 ± 0.37
7,AATACATACAGACACACACACACATATAAATAAATA [CACACA_site7642],10.1 ± 0.38
8,CAACATATATTAATATGTACATATATATAGATATAT [XGTACX_site4107],8.81 ± 0.44
9,CACACTAAAAGACACACACACACACGCATATAAATA [CACACA_site7874],10.3 ± 0.4
10,ATCAAAAGAAAACACACACACATACATATATATATA [CACACA_site3795],10.1 ± 0.3
11,TACACATACAGACATACACACATACACATATACACA [CACACA_site6918],9.85 ± 0.23
12,AAAAAAAAAAAAGAAACACACATATATATATATATA [CACACA_site140],9.9 ± 0.071
13,ATATAATCAGCTTCTCTTTTATGCTAAAAAAAAAAA [CACACA_negctrl_site1310],8.25 ± 0.3
14,ATAAAAAAAGGACACACACACATATATTTATTTATA [CACACA_site7438],9.71 ± 0.19
15,TTTCTGATATTTTTATATTTTCTTATATATATATAT [GTGCAC_negctrl_site652],8.77 ± 0.52
16,ATTTGGCAGAAACACACACACACACCCACCCACATA [CACACA_site589],10.2 ± 0.35
17,CAAGGAACCAGACACACACACATAAATGTATATATA [CACACA_site752],9.62 ± 0.47
18,TCTTATCCATATATTACACACTATATATAGAAATTA [CACACA_site291],8.66 ± 0.39
19,GCCAAAAGGATATGCACACACACACCCATATATATA [CACACA_site2198],9.94 ± 0.42
20,CATAAATACAGATATACACACATATATATATATATA [CACACA_site4528],9.7 ± 0.45
21,AAAAAAAAAAAACATACACACAAATATATACATACA [CACACA_site4011],9.15 ± 0.33

row,Sequence,gcPBM binding intensity (ln)
1,ATATATATATATATATAATATATAATATATATATAT [CACACA_negctrl_site96],9.01 ± 0.11
2,TATAATCATATATACACACACATATATATATATATA [CACACA_site2168],9.805 ± 0.05
3,TAATAATACCCAAGCACACACACACCCATATATATA [CACACA_site4831],10.1 ± 0.33
4,TACAAACACCCATATACACACAAAAAAAAAATAAAA [CACACA_site5421],9.24 ± 0.49
5,TTTAAATATTTTATAGCATGCTACCAATATGTATAT [TGCATGCA_site291],8.83 ± 0.52
6,AAATATATTATAAATTGTACGTTTATATATATTATT [XGTACX_site5110],8.69 ± 0.47
7,AAAATAAGAAAACAAATGCACACCATTTATATAGAT [CACACA_site1055],9.03 ± 0.39
8,AGTATACTCAAACACACACACACAAAAAAAAAAAAA [CACACA_site4398],9.88 ± 0.58
9,ATAATCCTTAAACACACACACACACTAATAAATAAA [CACACA_site8052],10.1 ± 0.25
10,AATATAAATAAAAACACACACACACGGATATTTATA [CACACA_site7134],10 ± 0.25
11,AAAAAAGATAATTATGCACACACACCCACCCACCCA [CACACA_site8825],10.085 ± 0.0071
12,TATATATATATATAAACACACATAAATATAAATATA [CACACA_site1121],9.01 ± 0.32
13,TAAATATAAACACAAACACACACATATATATATATA [CACACA_site7978],10.04 ± 0.035
14,ATTATATATATGTGCACACAAAAGATATATATATAT [CACACA_site5205],9.95 ± 0.26
15,AAAAAAAAAAAATGTGCACACGCGTACACCCAAAAA [CACACA_site8614],9.03 ± 0.4
16,ATAATACGAATTTGTAGTACATTTATAATAACATGA [XGTACX_site2614],8.65 ± 0.38
17,TATATATATGGACACACACACATATATATATATTTT [CACACA_site5409],9.67 ± 0.23
18,AATAAAAAGGAACACACACACACACGGATATAAATA [CACACA_site7658],10.3 ± 0.37
19,TTTTTAAAAAAGATAAGCGAAAGAATTAATTTTTAA [GTGCAC_negctrl_site197],8.13 ± 0.52
20,GCTATAAATACAGACGCACACATATACATACATATA [CACACA_site3329],9.42 ± 0.33
21,TAAATGTCTTCAATGAAGTGGAAATGCTGTTATATA [CACACA_negctrl_site1155],8.54 ± 0.31

row,Sequence,gcPBM binding intensity (ln)
1,GCTTATTAATATCATACACACATAGATATATTTATA [CACACA_site3104],8.91 ± 0.39
2,AAATCTTAATAAAGTTGTACATAATTATGTTTAATA [XGTACX_site3348],8.55 ± 0.49
3,CACCCCCACAGACACACACACACACCCATATATATA [CACACA_site364],10.45 ± 0.042
4,AGAAAAGGACATATATGTACTTATCAATATAGAAAC [XGTACX_site1042],9.04 ± 0.48
5,ATATATATACCAAGTAGTACATTCTACAACTAATGT [XGTACX_site8653],8.79 ± 0.4
6,TATATACAGAAACACACACACACATATATATATATA [CACACA_site2247],10.15 ± 0.057
7,TAAAAGAAATAATATACACACATATATAAAAATAAA [CACACA_site1329],8.94 ± 0.41
8,TATTATTATTTTTTATGTACTAACGACAAAAATATT [XGTACX_site252],8.48 ± 0.4
9,TATATATATATAATGTGTACACAAATATATATTATA [XGTACX_site8786],8.8 ± 0.37
10,CAATATAAAAAACACACGCACACAAAAAAAAAAAAA [CACACA_site3521],9.46 ± 0.42
11,AATTTGAAATATGTGGTGCAGTTATATAATATGTTT [GTGCAC_site9885],8.87 ± 0.41
12,TAAGACATGATATATACACACCTTGTTTTAATTTTC [CACACA_site5282],8.86 ± 0.45
13,TTTTTTTTTTTTTTTACACACTATAGGGAAAAAAAA [CACACA_site1916],8.21 ± 0.37
14,CACACCCACCAACACACACACACACCCACCCATATA [CACACA_site366],10.3 ± 0.12
15,AAGACACAAAAACACACACACATACATACATACATA [CACACA_site454],9.99 ± 0.31
16,TGTCTTATTTATATTACACACTATATGAAAAAATAT [CACACA_site6807],8.6 ± 0.38
17,AAAAAAAAGAAAAACACACACATATATATATATAAT [CACACA_site4707],9.53 ± 0.42
18,ATTATTTTATTATAGTGTACTTTTTTAATCAAAGGA [XGTACX_site8921],8.44 ± 0.4
19,ACCATACATACATACACACACACACCCATATATATA [CACACA_site2917],10.2 ± 0.26
